These results are taken from PubChem BioAssay (NCI).

Several values for one entry are separate records, joined by “and”; a condition that tells them apart may be missing. Identical values can stand only once. Compounds without any hit were thinned out: in the full panel of roughly 83,000, 20% have a hit.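 Treatment: one concentration, 48 hours, 96-well format. Scoring: percent growth, with anything below 10 considered active.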 Unmarked numbers belong to inactive results. Activity calls are given as the source filed them.

Holding throughout (experiment): NCI-60 one-dose screen, 48 h (100 = growth as untreated, 0 = no growth, -100 = all killed)
Conditions in all cases: 10 µM unless noted

Test [1] deals with HCT-15 colon.
Test [2] deals with HT29 colon.
In test [3] the test system is SNB-75 CNS.
The test system of test [4] is SNB-19 CNS.
Test [5] concerns U251 CNS.
Test [6] deals with SK-MEL-5 melanoma.
The subject of test [7] is UACC-62 melanoma.
Test [8] deals with LOX IMVI melanoma.
For test [9], the system named is SK-MEL-28 melanoma.
The subject of test [10] is SK-MEL-2 melanoma.
Test [11] has as its system EKVX NSCLC.
In test [12] the test system is SN12C renal.
Test [13] has as its system UO-31 renal.
The test system of test [14] is TK-10 renal.
The test system of test [15] is ACHN renal.
The subject of test [16] is CAKI-1 renal.
Test [17] deals with A498 renal.
Test [18] concerns CCRF-CEM leukemia.
The subject of test [19] is MOLT-4 leukemia.
The subject of test [20] is PC-3 prostate.

As to `C=C(CNCCc1ccc(O)cc1)[C@@H]1CC[C@]2(CO)CC[C@]3(C)[C@H](CC[C@@H]4[C@@]5(C)CCC(NCCc6ccc(O)cc6)C(C)(C)[C@@H]5CC[C@]43C)[C@@H]12` (stereo partly specified), the growth in test [1] was -86.9% (active); in test [2], -87.7% (active); in [3] it was -87.3% (active); in test [4] it was -85.4% (active); in test [5], -88.4% (active); in test [6] it was -93.5% (active). Besides, the growth was -88% (active) in test [7]; -86.3% (active) in [8]; -87.6% (active) in test [9]; -84.2% (active) in test [10]; -85.7% (active) in test [11]; -85.1% (active) in test [12]. For the same molecule, the growth is -93.7% (active) in [13]; -92.6% (active) in [14]; -98.9% (active) in test [15]; -57.7% (active) in test [16]; -96.6% (active) in [17]; -43.1% (active) in test [18]. Also, the growth in test [19] is -49.1% (active).
On to `Cc1ccc(-c2nc3nc(-c4ccc(F)cc4)nc(N4CCCNCC4)c3o2)cc1`, for which the growth in test [1] is -84.5% (active); in [2], -81.6% (active); in test [3], -96% (active); in test [4] it was -94.4% (active); in test [5], -93.2% (active); in test [6], -87.4% (active). The growth in test [7] was -82.3% (active); in test [8] it was -88.6% (active); in test [9], -93.8% (active); in test [10], -61.2% (active); in [11] it was -75.6% (active); in test [12], -91.2% (active). Further, the growth in test [13] is -88.5% (active); in test [14], -93.8% (active); in [15] it was -99.3% (active); in test [16], -95.4% (active); in [17], 77.5%; in test [18], -77.7% (active). Further, the growth in test [19] is -61.1% (active).
Take `COc1ccc(C2=C(CN)C(O)NC(=NCC(=O)c3ccc4ccccc4c3)N2)cc1` (stereo unspecified): the growth was 106% in test [1]; 101% in [2]; 87.2% in test [3]; 104% in [4]; 102% in [5]; 108% in [6]. The growth is 101% in [7]; 95.5% in test [8]; 103% in test [9]; 99.9% in test [10]; 113% in test [11]; 103% in [12]. In addition, the growth in [13] is 81%; in [14], 98.1%; in test [15], 94.5%; in test [16], 94.5%; in [17] it was 118%; in test [19], 98%.
Regarding `COc1ccc(-c2nc(Cl)c3c(C)nn(-c4ccc(F)cc4)c3n2)cc1`, the growth in [1] is 110%; in test [2] it was 98.3%; in test [3] it was 104%; in test [4] it was 99.7%; in test [5], 96.5%; in test [6], 100%. Moreover, the growth in test [7] is 100%; in [8], 101%; in test [9] it was 110%; in test [10], 91.9%; in test [12], 99%; in test [13] it was 97.3%. The growth in test [14] is 98%; in test [15], 106%; in [16], 107%; in test [17], 101%; in test [18], 102%; in test [19] it was 103%.
As for `Cc1cnc(C(=O)NNc2nc3sc4c(c3c(=O)[nH]2)C(C)CCC4)cn1` (stereo unspecified), the growth in test [1] was 26%; in test [2], 27.9%; in [3], 36.8%; in test [4], 22.3%; in test [5], 10.4%; in test [6], -38.1% (active). Also, the growth was 8.87% (active) in test [7]; 0.703% (active) in test [8]; 23.3% in [9]; 24.7% in test [10]; 23.5% in test [11]; 26% in test [12]. The growth is 4.88% (active) in test [13]; 33.5% in test [14]; 6.98% (active) in test [16]; 11.8% in test [18]; 15.7% in test [19].
Take `ON=C1CCCCCCCC1`: the growth in test [1] is 105%; in test [2], 104% and 110%; in test [3], 101% and 80.7%; in [4] it was 106% and 104%; in test [5], 107% and 110%; in test [6] it was 106%. For the same molecule, the growth in [7] was 103% and 110%; in [8], 95.4% and 102%; in test [9], 105% and 113%; in test [10], 94.9% and 100%; in [12] it was 97.2% and 102%; in test [13], 79.9% and 85.4%. The growth in test [14] is 100%; in test [15], 98.6% and 105%; in test [16], 105% and 99.8%; in [17], 102% and 105%; in test [18] it was 107% and 101%; in test [19], 101% and 96.2%.
For `Cc1nc(Nc2ncc(C(=O)Nc3c(C)cccc3Cl)s2)cc(N2CCN(CCO)CC2)n1`, the growth is 32.5% and 21.3% in [1]; 5.06% (active) and -19.7% (active) in [2]; -32.6% (active) and -35.7% (active) in test [3]; 68.7% and 40.1% in test [4]; 57.6% and 37.2% in [5]; 54.1% and 40.7% in test [20]. Further, the growth in test [6] was 66.6% and 53.8%; in test [7], 55.3% and 34.9%; in test [8], -66.3% (active) and -93.8% (active); in [9] it was 64% and 36%; in test [11], 41.5% and 33.2%; in [12], 24% and 18.3%. For the same molecule, the growth in [13] is -0.429% (active) and -14.3% (active); in test [14] it was -7.96% (active) and -61.7% (active); in [15], 1.96% (active) and -15.4% (active); in test [16], -44.3% (active) and -28.7% (active); in [18], 77.3% and 41.6%; in test [19], 66.1% and 29.6%.
In the case of `O=C(/C=C/C12c3ccccc3C(c3ccccc31)C1C(=O)NC(=O)C12)c1ccncc1` (stereo unspecified), the growth in test [1] is 4.66% (active); in [2], 12.1%; in test [3] it was 13.7%; in [4] it was 14.5%; in [5] it was 7.81% (active); in test [20], 20.8%. Besides, the growth in test [6] was 27.6%; in test [7], 23.4%; in test [8], -10.7% (active); in test [9] it was 24.7%; in test [11] it was 80.6%; in test [12], 7.85% (active). The growth in [13] was 26.5%; in test [14] it was 17.5%; in [16], 43.9%; in test [17], 87.4%; in test [18], -12.7% (active); in test [19], 1.28% (active).
For `Cc1ccc(-c2nc3nc(-c4ccc(Cl)cc4)nc(N4CCCNCC4)c3o2)cc1`, the growth in [1] was -81.5% (active); in [2] it was -82.4% (active); in [3], -10.4% (active); in test [4], -89.7% (active); in [5] it was -86.9% (active); in [6] it was 92.8%. The growth was 95.6% in test [7]; -83.2% (active) in test [8]; 108% in test [9]; 103% in test [10]; 123% in test [11]; -86% (active) in test [12]. Further, the growth is -78.7% (active) in test [13]; 29.7% in [14]; -98.9% (active) in [15]; -92.3% (active) in test [16]; 95.2% in [17]; -72.6% (active) in [18]. The growth in [19] is -71.2% (active).
For the molecule `CCOC(=O)c1nnn(Cc2cc(=O)oc3c2ccc2ccccc23)c1C`, the growth in test [1] was 104%; in test [2], 96.7%; in test [3] it was 91.6%; in test [4], 98.2%; in test [5], 104%; in test [20], 89.2%. Besides, the growth in test [6] was 101%; in test [7], 98.7%; in [8] it was 101%; in test [9], 109%; in [11], 105%; in [12] it was 96.7%. The growth in test [13] was 77.3%; in test [14] it was 101%; in test [16], 98%; in test [17] it was 108%; in test [18] it was 88.2%; in test [19], 108%.
With `C=C1C(=O)O[C@H]2[C@H]1CC/C(COC(=O)NCc1ccc(Cn3c(=O)sn(CCCI)c3=O)cc1)=C\CC[C@@]1(C)O[C@@H]21`, the growth in test [1] is 26.9%; in test [2], -46.1% (active); in [3], 71.7%; in test [4], 96.2%; in [5], 50.9%; in [6], 91.9%. Also, the growth in test [7] was 15.6%; in test [8], -24.5% (active); in test [9] it was 4.93% (active); in [10] it was 68.5%; in test [11], 91.7%; in [12], 2.19% (active). Besides, the growth in test [13] is -30.1% (active); in test [14], 0.113% (active); in test [15], 16.2%; in test [16], 33.7%; in test [17], 105%; in [18], -9.69% (active). In addition, the growth in test [19] was 9.74% (active).
In the case of `CC12OC(CC(O)C1O)n1c3ccccc3c3c4c(c5c6ccccc6n2c5c31)C(=O)N(CCN1CCOCC1)C4=O` (stereo unspecified), the growth in test [1] is 9.81% (active); in [2] it was 2.31% (active); in test [3], -5.19% (active); in test [4], 8.99% (active); in test [20] it was 7.32% (active); in test [6], -44.5% (active). Besides, the growth in test [7] was -52% (active); in test [8], -61.1% (active); in test [9], 34.6%; in [10], 12.6%; in test [11], 32%; in [12] it was 10.3%. The growth in test [13] was -9.86% (active); in test [14], -11.1% (active); in [15] it was -59.7% (active); in test [16] it was 2.22% (active); in test [17] it was -15.3% (active); in test [19] it was 3.59% (active).
On to `CC(=O)c1c(C)nc(SCC(=O)Nc2ccc(Cl)cc2)n1-c1ccc(Cl)cc1`, for which the growth in test [1] is 84.6%; in test [2] it was 83%; in test [3], 73.1%; in [4] it was 93.7%; in [20], 71.8%; in test [6], 81.9%. Besides, the growth in test [7] is 69.7%; in test [8] it was 93.1%; in test [9] it was 104%; in test [10], 94%; in [11] it was 95.5%; in [12], 87%. Moreover, the growth in [13] was 80.9%; in test [14], 99.5%; in test [15], 93.7%; in test [16], 81.7%; in [17] it was 83.2%; in test [18], 87.5%. For the same molecule, in test [19], the growth was 64.1%.
In the case of `COc1ccc(-c2csc(NC(=O)CN3CCN(CCO)CC3)n2)cc1NS(=O)(=O)c1cccc2c(N(C)C)cccc12`, the growth in [1] was 39.6%; in [2], 20.1%; in test [3] it was 78.2%; in [4], 74.3%; in test [20] it was 72.7%; in test [6] it was 58.5%. Also, the growth was 89% in [7]; -57.9% (active) in [8]; -2.57% (active) in test [9]; 86.9% in test [10]; 80.9% in test [11]; 89.1% in [12]. Also, the growth in test [13] is 61.4%; in test [14] it was 109%; in test [16] it was 75.6%; in test [17] it was 102%; in test [18], 54.8%; in [19], 65.4%.
